In ChEMBL document CHEMBL3433997, “St. Jude Leishmania screening dataset” (2016):

How the values were obtained:
Assay type in all cases: functional
[1] = molecular target: Solute carrier family 2, facilitated glucose transporter member 1 (Homo sapiens) (UniProt P11166); assay: ST_JUDE_LEISH: Cytotoxicity at 2uM final concentration against transgenic Leishmania Mexicana promastigotes LmGLUT1 that are glucose transport deficient and complemented with the human glucose transporter GLUT1. Activity is measured by DNA content using SYBR green in vitro
Solute carrier family 2, facilitated glucose transporter member 1 (Homo sapiens), sequence (P11166 whole entry): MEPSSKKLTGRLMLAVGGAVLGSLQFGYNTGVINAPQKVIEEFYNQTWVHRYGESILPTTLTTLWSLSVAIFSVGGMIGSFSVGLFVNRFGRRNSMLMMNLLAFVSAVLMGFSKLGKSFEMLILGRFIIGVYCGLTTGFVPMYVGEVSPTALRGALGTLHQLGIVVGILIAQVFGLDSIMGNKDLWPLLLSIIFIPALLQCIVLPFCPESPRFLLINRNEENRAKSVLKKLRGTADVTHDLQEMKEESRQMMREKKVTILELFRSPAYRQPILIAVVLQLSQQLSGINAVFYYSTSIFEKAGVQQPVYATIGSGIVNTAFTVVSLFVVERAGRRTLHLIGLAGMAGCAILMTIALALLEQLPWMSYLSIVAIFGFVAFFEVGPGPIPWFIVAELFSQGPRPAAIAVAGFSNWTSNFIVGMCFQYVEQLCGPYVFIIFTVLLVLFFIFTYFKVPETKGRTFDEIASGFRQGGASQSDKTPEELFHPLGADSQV

[2] = molecular target: Hexose transporter 1 (Plasmodium falciparum) (UniProt O97467); assay: ST_JUDE_LEISH: Cytotoxicity at 2uM final concentration against transgenic Leishmania Mexicana promastigotes LmPfHT that are glucose transport deficient and complemented with the Plasmodium falciparum hexose transporter. Activity is measured by DNA content using SYBR green in vitro
[3] = molecular target: Glucose transporter (Leishmania mexicana) (UniProt O61059); assay: ST_JUDE_LEISH: Cytotoxicity at 2uM final concentration against transgenic Leishmania Mexicana promastigotes LmGT2 that are glucose transport deficient and complemented with the L. Mexicana glucose transporter 2. Activity is measured by DNA content using SYBR green in vitro

Row | Structure (SMILES) | inhibition [1] [%] | inhibition [2] [%] | inhibition [3] [%]
1 | Cc1cc(C)cc(OCC(O)CN(Cc2cc(Cl)cc(Cl)c2)C(=O)Nc2ccccc2Cl)c1 (stereo not drawn) | 2.01 | 1.42 | -7.19
2 | O=C(c1ccc(Cl)cc1)N1CCCC(C(=O)N(Cc2nnc(-c3ccccc3Cl)o2)C2CC2)C1 (stereo not drawn) | 0.11 | 1.56 | -0.04
3 | c1ccc(-c2cc(NCc3cccc4ccccc34)c3[nH]ncc3n2)cc1 | 5.11 | 5.96 | 6.54
4 | CC(C)CSc1cc(C(=O)Nc2cc(Cl)ccc2O)ccn1 | -0.74 | -0.12 | -2.72
5 | Cc1ccc(CNC(=O)[C@H](CC(C)C)Nc2cc(C)nc(NCc3ccccc3C)n2)cc1 | 4.3 | 4.62 | 3.14
6 | c1cc(OCCN2CCCC2)ccc1CNC1CCN(CC2CCCCC2)CC1 | -3.76 | -0.11 | -4.21
7 | N#Cc1ccc2c(c1)CCN(CCCn1c(-c3ccc4ccccc4c3)nc3ccncc31)CC2 | 15.1 | 16.1 | 10.4
8 | COc1nc2c(CCN3CCC(NCc4ccc5c(c4)NCCO5)CC3)c(Cl)cnc2cc1F | 14.1 | 9.24 | 2.35
9 | O=S(=O)(c1ccc(OCc2ccc(Cl)cc2)cc1)c1cc2c(cc1OCc1ccccc1)CCN(CC1CC1)CC2 | 0.01 | -1.17 | -3.24
10 | CCc1c(C)nc(-n2nc(C)cc2NC(=O)C2c3ccccc3Oc3ccccc32)[nH]c1=O | -0.64 | -0.55 | 3.35
11 | Clc1ccc(Cc2nc3ccccc3[nH]2)cc1Cl | 4.81 | 4.08 | 4.23
12 | COC(=O)C1(NC(=O)c2ccc(-n3nc(C)c(-c4ccccc4)c3N)cc2)CCCC1 | 2.04 | 2.33 | 2.55
13 | CCOc1cc(C(=O)Nc2ccc3nc(N4CCN(C)CC4)cc(C)c3c2)cc(OCC)c1OCC | 3.11 | 3.76 | 1.63
14 | COc1cccc(-c2cc(C(F)(F)F)n3ncc(C(=O)Nc4cc(Cl)ccc4O)c3n2)c1 | 0.65 | 1.53 | -2.22
15 | CCCCc1cc(NCc2ccncc2)nc(Nc2ccc(OC)cc2)n1 | 12.9 | 5.76 | 3.3
16 | COc1cc2ccccc2c(CNCCCCCCNCc2c(OC)c(OC)cc3ccccc23)c1OC | 4.39 | 3.44 | 1.23
17 | COc1ccc(-c2nc(NC(=O)COc3ccc(C(C)=O)cc3)sc2C)cc1 | 2.62 | 2.48 | 2.69
18 | Cc1cccc2nc(-c3ccc(-c4cccc(CNCCNC(=O)c5ccnn5C)c4)cc3)[nH]c12 | 0.53 | 1.5 | -3.68

Row | Structure (SMILES) | inhibition [1] [%] | inhibition [2] [%] | inhibition [3] [%]
19 | CC(C)COc1ccc(Cl)cc1Cc1ccc(-c2nc3cnc4ccccc4c3[nH]2)o1 | 3.89 | 2.77 | 2
20 | CCN(CC)CCCCNc1cc(-c2[nH]c(C(C)(C)C)nc2-c2ccc3cc(OC)ccc3c2)ccn1 | 4.69 | 4.79 | 1.94
21 | O=S(=O)(Nc1ccc2nccc(N3CCNCC3)c2c1)c1ccc2oc3ccccc3c2c1 | 4.08 | 6.5 | 5.02
22 | O=C(CCc1ccccc1)N[C@H](Cc1c[nH]c2ccccc12)C(=O)N1CCC(NCc2ccc3c(c2)Cc2ccccc2-3)CC1 | 7.69 | 7.43 | 7.1
23 | N=C(N)NCCCC(=O)NCC(N)=O | 5.44 | 8.67 | 2.28
24 | CN(C)CCN(C)Cc1ccc(-c2ccc(NC(=O)c3cccc(Cl)c3)cc2)cc1 | 7.23 | 6.44 | 6.55
25 | COc1ccc(CN(C)C(=O)CCNS(=O)(=O)c2ccc3c(c2)OCCCO3)cc1F | 5.25 | 6.84 | 7.12
26 | O=[N+]([O-])c1cc(/C=N/Nc2nc3ccccc3[nH]2)ccc1O | 8.03 | 8.49 | 4.27
27 | COc1ccccc1-c1[nH]c2ccccc2c1CN1CCC(c2c(C)cccc2C)CC1 | 16.3 | 16.1 | 11
28 | COc1ccc(NC(=O)CCNc2cc(C)nc(NCc3ccccc3C)n2)cc1 | 5.23 | 5.4 | 3.93
29 | Cc1nc2c(c(C)nn2C(C)(C)C)c(C)c1CCC(=O)Nc1ccc(CN2CCCC2)cc1 | 9.93 | 6.16 | 5.29
30 | CCc1cn2c3c(cc(C(=O)N[C@@H](Cc4cccc(F)c4)[C@H](O)CNC4CCOCC4)cc13)N(C)S(=O)(=O)CC2 | -0.16 | 0.52 | 1.47
31 | CN(C)c1ccc(C2c3[nH]cnc3CCN2C(=O)Nc2cccc([N+](=O)[O-])c2)cc1 (stereo not drawn) | 7.55 | 8.52 | 1.43
32 | Oc1ccc(Cl)c2c1C(c1ccccc1)=NCC2 | -1.17 | -0.25 | 1.69
33 | CCN1CCC(N(CCCCCCc2ccc(C(F)(F)F)cc2)C(=O)Cn2c(CCc3cccc(F)c3F)cc(=O)c3ccccc32)CC1 | 5.17 | 3.94 | 2.53
34 | O=C(Nc1ccc(C(F)(F)F)cc1)c1cccc(S(=O)(=O)NC2CCN(CC3CCCCC3)CC2)c1 | 5.27 | 5.53 | 4.52
35 | COc1ccc(-c2ccc(NC(=O)c3cccc(Cl)c3)cc2)cc1CN1CCN(C)CC1 | 6.52 | 4.97 | 3.15
36 | Cc1cccc2nc(-c3cccc(-c4cccc(NC(=O)CC5NC(=O)c6ccccc65)c4)c3)[nH]c12 (stereo not drawn) | 0.82 | 1.34 | 3.21
